6 compounds from PubChem BioAssay (Tox21) can be followed below.

Values without a mark were called inactive. Records with an inconclusive call do not appear. Calls of active or inactive are those of the source. Unless noted, the call rests on the fitted dose curve; in most records, active means well fitted curve in the direction sought with a large enough effect in the repeat runs; inconclusive means weak or mixed curves; inactive means no such curve, though single readings can be large; an effect the other way counts as inactive or inconclusive.

For assay [1], the target named is Luciferin 4-monooxygenase (Photinus pyralis) (UniProt P08659). The assay can be described thus: qHTS assay to identify small molecule inhibitors of firefly luciferase (AID 1224835). Further: nearly all actives have a fitted effect of over 25% in size. Further: potency means the concentration at half of the fitted maximal effect. In outline:
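Biochemical qHTS: compounds run as interplate titrations against purified firefly enzyme, with D-luciferin and ATP each at its KM concentration. Light output recorded by CCD imaging.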
(qHTS replaces the single test concentration by a dilution series.)

Assay [2] can be described thus: qHTS assay to identify small molecule agonists of the constitutive androstane receptor (CAR) signaling pathway - cell viability counter screen (AID 1224836). Further: nearly all actives have a fitted effect of over 45% in size. Further: potency means the concentration at half of the fitted maximal effect. The procedure, abridged: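 Using CellTiter-Fluor, viability of HepG2 cells harbouring hCAR and CYP2B6-2.2kb was measured following 23 h incubation with a 15-concentration compound series plus PK11195 (0.75 uM final).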

Assay [3] can be described thus: qHTS assay to identify small molecule antagonists of the constitutive androstane receptor (CAR) signaling pathway - cell viability counter screen (AID 1224837). Further: nearly all actives have a fitted effect of over 45% in size. Further: potency means the concentration at half of the fitted maximal effect. In outline: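 Fluorescence from CellTiter-Fluor served as the viability signal. Human hepatoma HepG2 cells stably bearing hCAR and CYP2B6-2.2kb received compound plus CITCO (50 nM final) for 23 hr.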
The target in assay [4] is Nuclear receptor subfamily 1 group I member 3 (Homo sapiens) (UniProt Q14994). The assay can be described thus: qHTS assay to identify small molecule antagonists of the constitutive androstane receptor (CAR) signaling pathway (AID 1224838).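 Further: HepG2 cells stably expressing hCAR with CYP2B6 luciferase reporter stimulated by CITCO; nearly all actives have a fitted effect of over 40% in size.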 Further: potency means the concentration at half of the fitted maximal effect. The procedure, abridged:
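Quantitative HTS in double-stable HepG2-CYP2B6-hCAR cells. After 4 h plating, cells get compound (15 concentrations) and CITCO at 50 nM final, incubate 24 h at 37 C, then ONE-Glo luminescence is read.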

The target is the same in assay [5]. The assay can be described thus: qHTS assay to identify small molecule agonists of the constitutive androstane receptor (CAR) signaling pathway (AID 1224839).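 Further: HepG2 cells stably carrying human CAR and a CYP2B6 luciferase reporter; nearly all actives have a fitted effect of over 15% in size.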 The procedure, abridged:
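Double-stable HepG2 cells (hCAR, CYP2B6-2.2kb) seeded 4 h before compound addition. Exposure 24 h with 0.75 uM PK11195 final. Luciferase detected by ONE-Glo.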

Assay [6] is described as follows: qHTS assay to identify small molecule antagonists of the estrogen related receptor signaling pathway with the pleiotropic PPARgamma coactivator (PGC) from Tox21 10K library - cell viability counter screen (AID 1224840; active means well fitted cell-killing curve with a large enough effect in the repeat runs, not every such curve was filed as active; further: nearly all actives have a fitted effect of over 40% in size; further: potency means the concentration at half of the fitted maximal effect). The procedure, abridged: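 Compounds in DMSO, alongside positive and negative controls, were pinned onto PGC/ERR cells (2,000 per well). Exposure lasted 17.5 hours at 37 C, followed by a 30-minute CellTiter-Fluor incubation and fluorescence reading.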

The nature of assay [7]: qHTS assay to identify small molecule antagonists of the estrogen related receptor signaling pathway with the pleiotropic PPARgamma coactivator (PGC) from Tox21 10K library (AID 1224841; call rule not given here; further: actives are mostly falling curves and most rising ones were filed inactive; nearly all actives have a fitted effect of over 50% in size; further: potency means the concentration at half of the fitted maximal effect). In outline:
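Compound exposure ran 18 hours at 37 C in PGC/ERR cells (2,000/well) that had first rested 6 hours in a 37 C/5% CO2 incubator. Luciferase activity was then detected with One-Glo after a 30-minute room-temperature step.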

The nature of assay [8]: qHTS assay to identify small molecule agonists of the estrogen related receptor signaling pathway with the pleiotropic PPARgamma coactivator (PGC) from Tox21 10K library (AID 1224842). Further: nearly all actives have a fitted effect of over 15% in size. In outline: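 PGC/ERR reporter cell line, 2,000 cells per well, incubated 6 h at 37 C before 23 nL compound in DMSO was added. After 18 h at 37 C, One-Glo luminescence read following 30 min at room temperature.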

For assay [9], the target named is Thyrotropin receptor (Homo sapiens) (UniProt P16473). Description: qHTS assay to identify small molecule agonists of the thyroid stimulating hormone receptor (TSHR) signaling pathway (AID 1224843; calls by dose curve; further: nearly all actives have a fitted effect of over 45% in size). In outline:
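TSHR-HEK293 cells in agonist mode, 30 min room-temperature step, then cAMP measured by competitive HTRF (cAMP-d2 with anti-cAMP cryptate) after 1 h at room temperature. Tested at 15 concentrations in triplicate.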

Assay [10] is described as follows: qHTS assay to identify small molecule agonists of the hypoxia (HIF-1) signaling pathway - cell viability counter screen (AID 1224844; calls by dose curve; further: nearly all actives have a fitted effect of over 50% in size; further: potency means the concentration at half of the fitted maximal effect). The procedure, abridged: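 Luminescent ATP content (CellTiter-Glo, 30 min, room temperature) served as the viability measure in HRE-bla ME-180 cells exposed to compounds for 17 hrs in low-serum medium (0.5% dialyzed FBS).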
A short description of assay [11]: qHTS assay to identify small molecule agonists of H2AX (AID 1224845; active means well fitted activation curve with a large enough effect in the signal ratio in the repeat runs, not every such curve was filed as active; the % refers to the signal ratio). The procedure, abridged: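 Wild-type CHO-K1 cells, plated overnight, exposed 3hr at 37C to 15 concentrations (0.76% DMSO final). Lysed, then HTRF anti-pH2AX (S139) cryptate and anti-H2AX-d2 antibodies, 24 hr room temperature; 665/620 nm emission read.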
Assay [12] can be described thus: qHTS assay to identify small molecule agonists of the hypoxia (HIF-1) signaling pathway (AID 1224846; active means well fitted activation curve with a large enough effect in the signal ratio in the repeat runs, not every such curve was filed as active; the % refers to the signal ratio). The procedure, abridged:
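Measured by blue/green FRET after loading CCF4-AM: beta-lactamase expressed from a hypoxia response element in ME-180 cells. Test agents were delivered in DMSO and left 17 hrs; cells had been plated 5 hrs earlier in low-serum (0.5% dialyzed FBS) medium.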

A short description of assay [13]: qHTS assay to identify small molecule antagonists of the estrogen related receptor (ERR) signaling pathway from Tox21 library (AID 1224848). Further: nearly all actives have a fitted effect of over 50% in size. Further: potency means the concentration at half of the fitted maximal effect. The procedure, abridged:
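ERR reporter cell line (from NTP) seeded 2,000 cells/well, rested 6 h at 37 C/5% CO2, then pin-dosed with compounds in DMSO. After 18 h at 37 C, ONE-Glo added; luminescence read after 30 min at room temperature.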

A short description of assay [14]: qHTS assay to identify small molecule agonists of the estrogen related receptor (ERR) signaling pathway from Tox21 library (AID 1224849; calls by dose curve; further: nearly all actives have a fitted effect of over 15% in size). The settings on record: ERR reporter cell line, ONE-Glo luciferase, 18 h; at 92.4 µM (top of the series) unless noted. In outline: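 We plated ERR reporter cells, waited 6 h, added compounds in DMSO by pin tool and incubated them 18 h at 37 C. ONE-Glo was then added and luminescence read after 30 min.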

A short description of assay [15]: qHTS RealTime-Glo MT Cell Viability Assay in HepG2 cells - 24 hour (AID 1224867). Further: nearly all actives have a fitted effect of over 50% in size. Further: potency means the concentration at half of the fitted maximal effect. The procedure, abridged:
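Tox21 10K library screened in qHTS format on HepG2 cells carrying RealTime-Glo reagents. Compounds were added after a 5 h preincubation, and the luminescent signal from continuous culture was measured repeatedly during 40 h treatment.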

Assay [16] can be described thus: qHTS RealTime-Glo MT Cell Viability Assay in HEK293 cells - 32 hour (AID 1224868). Further: nearly all actives have a fitted effect of over 50% in size. Further: potency means the concentration at half of the fitted maximal effect. On activity change, negative = cytotoxic: top concentration of the series differs between compounds. In outline:
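Luminescence generated by NanoLuc from substrate produced by living HEK293 cells served as the viability signal. Each value reflects the reading at its stated time point during continuous 40 h compound exposure at 37 C.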

A short description of assay [17]: A CellTox Green Cytotoxicity Assay to monitor cytotoxicity in HEK293 cells - 0 hour (AID 1224869). Further: nearly all actives have a fitted effect of over 50% in size. The procedure, abridged:
(§1)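 Each value comes from one timepoint of a single continuous run in which HEK293 cells with CellTox Green were exposed to compound for up to 40 h at 37 C, dye fluorescence rising with cell death.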

Assay [18] is described as follows: qHTS RealTime-Glo MT Cell Viability Assay in HepG2 cells - 40 hour (AID 1224870). Further: nearly all actives have a fitted effect of over 50% in size. The procedure, abridged: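 HepG2 cells (600/well) mixed with RealTime-Glo MT reagent, settled 5 h at 37 C/5% CO2 before compound addition. Nonlytic NanoLuc luminescence from viable-cell prosubstrate reduction read repeatedly during 40 h treatment at 37 C.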
Assay [19] in a line: A CellTox Green Cytotoxicity Assay to monitor cytotoxicity in HEK293 cells - 40 hour (AID 1224871). Further: nearly all actives have a fitted effect of over 45% in size. The procedure, abridged: as §1
Assay [20] can be described thus: qHTS assay to identify small molecule agonists of H2AX - cell viability counter screen (AID 1224847; calls by dose curve; further: nearly all actives have a fitted effect of over 30% in size; further: potency means the concentration at half of the fitted maximal effect; on activity change, negative = cytotoxicity: top concentration of the series differs between compounds). In outline:
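Quantitative HTS viability measurement: CHO-K1 wild-type cells in serum (10% FBS) medium, short 3 hr drug exposure at 37C with 0.76% DMSO, CellTiter-Glo luminescent detection.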
On the % scale 0 is the no-effect control and ±100 the full control effect.

Nuclear receptor subfamily 1 group I member 3 (Homo sapiens), sequence (Q14994 whole entry, looked up): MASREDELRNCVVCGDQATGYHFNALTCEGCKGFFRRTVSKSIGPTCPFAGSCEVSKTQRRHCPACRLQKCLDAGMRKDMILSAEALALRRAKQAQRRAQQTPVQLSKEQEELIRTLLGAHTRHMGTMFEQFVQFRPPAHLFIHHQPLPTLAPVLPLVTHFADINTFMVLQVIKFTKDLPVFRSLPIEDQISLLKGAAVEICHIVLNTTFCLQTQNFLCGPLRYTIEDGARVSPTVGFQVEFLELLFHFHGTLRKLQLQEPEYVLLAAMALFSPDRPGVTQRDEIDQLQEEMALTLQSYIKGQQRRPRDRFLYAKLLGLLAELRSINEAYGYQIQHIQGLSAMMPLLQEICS
Thyrotropin receptor (Homo sapiens), sequence (P16473 whole entry, looked up): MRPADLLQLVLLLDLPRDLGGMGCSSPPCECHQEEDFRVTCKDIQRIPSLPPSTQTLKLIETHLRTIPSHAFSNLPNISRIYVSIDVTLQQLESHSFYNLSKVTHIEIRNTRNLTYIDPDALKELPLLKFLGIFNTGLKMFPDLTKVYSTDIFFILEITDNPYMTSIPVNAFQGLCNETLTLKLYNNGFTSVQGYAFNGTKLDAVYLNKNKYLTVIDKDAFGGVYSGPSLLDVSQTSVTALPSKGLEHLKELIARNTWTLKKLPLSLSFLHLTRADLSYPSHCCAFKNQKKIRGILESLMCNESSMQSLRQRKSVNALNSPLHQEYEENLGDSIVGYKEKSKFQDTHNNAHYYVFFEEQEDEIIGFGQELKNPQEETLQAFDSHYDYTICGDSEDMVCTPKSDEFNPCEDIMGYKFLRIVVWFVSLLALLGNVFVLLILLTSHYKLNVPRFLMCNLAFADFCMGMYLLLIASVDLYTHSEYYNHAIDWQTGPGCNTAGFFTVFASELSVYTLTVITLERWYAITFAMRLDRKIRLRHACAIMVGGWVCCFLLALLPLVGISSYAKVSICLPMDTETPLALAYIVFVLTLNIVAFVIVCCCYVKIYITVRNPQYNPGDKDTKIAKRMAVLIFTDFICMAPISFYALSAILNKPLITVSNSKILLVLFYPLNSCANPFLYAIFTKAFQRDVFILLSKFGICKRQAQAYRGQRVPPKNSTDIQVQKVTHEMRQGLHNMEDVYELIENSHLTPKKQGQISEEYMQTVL
Luciferin 4-monooxygenase (Photinus pyralis), sequence (P08659 whole entry, looked up): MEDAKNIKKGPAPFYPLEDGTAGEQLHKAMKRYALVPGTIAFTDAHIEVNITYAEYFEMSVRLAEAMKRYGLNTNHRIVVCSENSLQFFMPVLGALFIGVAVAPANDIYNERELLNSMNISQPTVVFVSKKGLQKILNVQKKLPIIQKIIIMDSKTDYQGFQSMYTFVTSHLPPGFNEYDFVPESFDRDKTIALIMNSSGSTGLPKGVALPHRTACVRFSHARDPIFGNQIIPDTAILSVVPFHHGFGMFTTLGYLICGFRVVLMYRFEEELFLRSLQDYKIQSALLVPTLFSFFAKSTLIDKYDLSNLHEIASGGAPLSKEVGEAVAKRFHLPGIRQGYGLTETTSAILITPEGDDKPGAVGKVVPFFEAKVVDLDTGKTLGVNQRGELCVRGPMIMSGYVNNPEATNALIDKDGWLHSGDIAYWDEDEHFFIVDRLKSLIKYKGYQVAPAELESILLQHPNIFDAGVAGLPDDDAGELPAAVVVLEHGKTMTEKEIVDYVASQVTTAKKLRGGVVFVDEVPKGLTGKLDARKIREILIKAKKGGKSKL

`CCN1CCN(c2cc(-c3ccc(F)cc3)c3c(n2)CCCCCC3)CC1`: the activity change, negative = inhibition in assay [1] was -0.963% [at 23.6 µM]. Besides, the viability change, negative = cytotoxic in [2] is 4.47% [at 19 µM]; in assay [6] it was 18% [at 19 µM]. In addition, the activity change, negative = cytotoxicity in assay [3] is 3.17% [at 19 µM]; in assay [10] it was 0.919% [at 15.8 µM]; in [15], -8.27% [at 15.8 µM]. Also, the figures for the activity, negative = inhibition in assay [4], in [7] and in [13] were 16.5% [at 19 µM], 3.89% [at 19 µM] and -10.2% [at 19 µM], respectively. The activation in [5] was -1.24% [at 19 µM]; in assay [8] it was -0.232% [at 19 µM]; in assay [9], -12.2% [at 19 µM]; in assay [12] it was 1.71% [at 15.8 µM]. Besides, the activation (H2AX phosphorylation) in assay [11] was 3.44% [at 31.6 µM]. The activity change, positive = activation in assay [14] is -5.69% [at 19 µM]. The activity change, negative = cytotoxic was -11.6% [at 15.8 µM] in [16] and -8.41% [at 15.8 µM] in assay [18]. The cytotoxicity in assay [17] is -14.4% [at 15.8 µM]. The cytotoxicity increase in [19] was 9.69% [at 15.8 µM].
For `O=C1c2c(O)ccc([N+](=O)[O-])c2C(=O)c2c([N+](=O)[O-])ccc(O)c21`, the Potency in [1] was 62.7 µM (active); in assay [2] it was 24.1 µM (active); in [3] it was 24.1 µM (active); in [4], 24.1 µM (active); in assay [6], 30.4 µM (active); in [7], 9.6 µM (active). In addition, the Potency in assay [10] is 6.85 µM (active); in assay [20], 50 µM (active); in assay [13], 15.2 µM (active); in assay [15] it was 38.5 µM (active); in [16] it was 24.3 µM (active). The Potency result in [5], in assay [8], in [17] and in [19] was “inactive” throughout. For the same compound, in assay [14], the activity change, positive = activation is -80%.
For the compound `CCCCCCCC/C=C/CCCOC(C)=O`, the Potency entry in assay [1], in assay [2], in assay [3], in assay [4], in assay [5] and in assay [6] was “inactive” in each case. In addition, the Potency result in assay [7], in assay [8], in assay [9], in assay [10], in assay [11] and in [20] was “inactive” in each case. For the same compound, the Potency entry in [13], in assay [15], in assay [16], in assay [18] and in [19] was “inactive” in each case. The result in assay [12] was inactive. Also, the activity change, positive = activation in assay [14] was 1.58%.
In the case of `CCc1cccc(CC)c1NC(=O)C(=O)O`, the Potency result in assay [1], in assay [2], in assay [3], in assay [4], in assay [5] and in assay [6] was “inactive” in each case. Further, the Potency result in assay [7], in assay [8], in assay [9], in assay [10], in [11] and in [20] was “inactive” throughout. Moreover, the Potency entry in assay [13], in [15], in assay [16], in assay [18] and in assay [19] was “inactive” throughout. For the same compound, the compound was classed as inactive in assay [12]. In assay [14], the activity change, positive = activation was -1.7%.
In the case of `CC(C)CCOCCC(C)C`, the Potency result in assay [1], in assay [2], in assay [3], in assay [4], in assay [5] and in [6] was “inactive” each time. In addition, the Potency entry in [7], in assay [8], in assay [9], in assay [10], in assay [11] and in assay [20] was “inactive” throughout. Moreover, the Potency result in assay [13], in assay [15], in assay [16], in [18] and in [19] was “inactive” in each case. In addition, the result in [12] was inactive. Further, in assay [14], the activity change, positive = activation is -1.03%.
For `CCNc1nc(NC(C)CC)nc(OC)n1` (configuration not stated), the Potency entry in assay [1], in assay [2], in assay [3], in assay [4], in assay [5] and in assay [6] was “inactive” throughout. For the same compound, the Potency result in assay [7], in assay [8], in [9], in assay [10], in assay [11] and in assay [20] was “inactive” in each case. Also, the Potency result in [13], in assay [15], in assay [16], in assay [17], in [18] and in [19] was “inactive” in each case. Also, in assay [12], the result was inactive. Besides, the activity change, positive = activation in assay [14] was 10.4%.
